According to PubChem BioAssay (NCATS):
Results filed as inconclusive are left out. A number with no mark means an inactive call. Activity calls are given as the source filed them. Calls follow the shape of the dose curve; as a rule, active = well fitted cell-killing curve with a large enough effect; inconclusive = small, poorly fitted or top-dose-only effect, or effect the other way; inactive = flat fitted curve, though single readings scatter.
% is scaled to controls: 0 for no effect and ±100 for the full control effect; potency is read from the fitted curve at half-maximal effect.

The molecules below were run on Tov112D (assay: Primary qHTS to identify gynecologic anti-cancer compounds using libraries of approved drugs and bioactive compounds (AID 1345084; also: nearly all actives have a fitted effect of over 55% in size)). Details: Gynecologic cancer cell panel viability, ATPlite luminescence, 48 h; series mostly up to 57.5 µM; activity change, negative = cytotoxicity: at the top concentration.
Outline: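 48 h compound exposure at 37 C, 5% CO2; five-point qHTS. ATPlite luminescence readout of cell ATP.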
In the case of COC(=O)C1=C(C)NC(C)=C(C(=O)OCCN2CCN(C(c3ccccc3)c3ccccc3)CC2)C1c1cccc([N+](=O)[O-])c1 (configuration not stated), the “activity change, negative = cytotoxicity” value is reported as -24.5%.
With CCS(=O)(=O)c1cccc(-c2cc(C(=O)NC3CCN(C)CC3)c(C)c3[nH]c4ncc(C)cc4c23)c1 the Potency was 2000 nM (active).
With CC1COC2(CCN(c3nc(=O)c4cc(C(F)(F)F)cc([N+](=O)[O-])c4s3)CC2)O1 (configuration not stated) the “activity change, negative = cytotoxicity” value was -3.39%.
With CCOC(=O)C1=C(C)NC2=C(C(=O)CC(C)(C)C2)C1c1ccc(-c2ccccc2)cc1 (configuration not stated) the Potency was 31600 nM (active).
For Cc1c(NC(=O)OC[C@@H]2COCCN2)cn2ncnc(Nc3ccc4c(cnn4Cc4cccc(F)c4)c3)c12, the “activity change, negative = cytotoxicity” value was -2.37%.
With COC(=O)c1ccc2c(C(=Nc3ccc(N(C)C(=O)CN4CCN(C)CC4)cc3)c3ccccc3)c(O)[nH]c2c1 the “activity change, negative = cytotoxicity” value was -17.7%.
Cc1nc2ccc(CN(C)c3ccc(C(=O)N[C@@H](CCC(=O)O)C(=O)O)s3)cc2c(=O)[nH]1 was tested, and the Potency was 316 nM (active).
Cc1c(C)n(Cc2ccc(-c3ccccc3C(=O)O)cc2)c2ccc(C(=O)N[C@@H](C)c3ccc([N+](=O)[O-])cc3)cc12 was tested, and the “activity change, negative = cytotoxicity” value was 17.9%.
CS(=O)(=O)c1ccc(-c2cnc(N)c(C(=O)Nc3ccccc3)n2)cc1 was tested, and the “activity change, negative = cytotoxicity” value was 5.05%.
In the case of C=CCn1c(=O)c2cnc(Nc3ccc(N4CCN(C)CC4)cc3)nc2n1-c1cccc(C(C)(C)O)n1, the Potency is reported as 2000 nM (active).
For Cc1ccc(C(N)=O)cc1Nc1nccc(-c2cn(C(C)C)c3cnccc23)n1, the Potency was 17800 nM (active).
With Nc1ccccc1NC(=O)c1ccc(CNc2nccc(-c3cccnc3)n2)cc1 the Potency was 3550 nM (active).
